Experimental data reported in PubChem BioAssay (Tox21).
Where “and” joins values, the source holds several entries; their conditions need not be identical. Equal entries are not always repeated. Inconclusive results are not listed. Where a call stands in place of a potency, no number is given. A structure can be active in one record and inactive in another. Calls of active or inactive are those of the source. Unless noted, the call rests on the fitted dose curve; in most records, active means well fitted curve in the direction sought with a large enough effect in the repeat runs; inconclusive means weak or mixed curves; inactive means no such curve, though single readings can be large; an effect the other way counts as inactive or inconclusive. Starred links: 1 amine or outer side, 2 acyl side, 3 side chain; linkers in the order of their positions; H or OH if unused. Positions of bridges follow the written chain, without caps; N, C: chain ends. Non-standard residues stand in square brackets, D forms with d. Residues, ends and D or L forms follow the SMILES beside them. Chains are numbered I, II in the order given. Actinocin(9to1) = Cc1c2oc3c(C)ccc(C(=O)[*:1])c3nc-2c(C(=O)[*:2])c(N)c1=O; NMeV = CN[C@H](C(=O)O)C(C)C; Sar = CNCC(=O)O

Tests used:
[1] = molecular target: Progesterone receptor (Homo sapiens) (UniProt P06401); assay: qHTS assay to identify small molecule antagonists of the progesterone receptor (PR) signaling pathway (AID 1346795; active means well fitted inhibition curve with a large enough effect in the signal ratio in the repeat runs, not every such curve was filed as active; the % refers to the signal ratio; further: potency means the concentration at half of the fitted maximal effect)
Chain of Progesterone receptor (Homo sapiens) (P06401 whole entry, looked up): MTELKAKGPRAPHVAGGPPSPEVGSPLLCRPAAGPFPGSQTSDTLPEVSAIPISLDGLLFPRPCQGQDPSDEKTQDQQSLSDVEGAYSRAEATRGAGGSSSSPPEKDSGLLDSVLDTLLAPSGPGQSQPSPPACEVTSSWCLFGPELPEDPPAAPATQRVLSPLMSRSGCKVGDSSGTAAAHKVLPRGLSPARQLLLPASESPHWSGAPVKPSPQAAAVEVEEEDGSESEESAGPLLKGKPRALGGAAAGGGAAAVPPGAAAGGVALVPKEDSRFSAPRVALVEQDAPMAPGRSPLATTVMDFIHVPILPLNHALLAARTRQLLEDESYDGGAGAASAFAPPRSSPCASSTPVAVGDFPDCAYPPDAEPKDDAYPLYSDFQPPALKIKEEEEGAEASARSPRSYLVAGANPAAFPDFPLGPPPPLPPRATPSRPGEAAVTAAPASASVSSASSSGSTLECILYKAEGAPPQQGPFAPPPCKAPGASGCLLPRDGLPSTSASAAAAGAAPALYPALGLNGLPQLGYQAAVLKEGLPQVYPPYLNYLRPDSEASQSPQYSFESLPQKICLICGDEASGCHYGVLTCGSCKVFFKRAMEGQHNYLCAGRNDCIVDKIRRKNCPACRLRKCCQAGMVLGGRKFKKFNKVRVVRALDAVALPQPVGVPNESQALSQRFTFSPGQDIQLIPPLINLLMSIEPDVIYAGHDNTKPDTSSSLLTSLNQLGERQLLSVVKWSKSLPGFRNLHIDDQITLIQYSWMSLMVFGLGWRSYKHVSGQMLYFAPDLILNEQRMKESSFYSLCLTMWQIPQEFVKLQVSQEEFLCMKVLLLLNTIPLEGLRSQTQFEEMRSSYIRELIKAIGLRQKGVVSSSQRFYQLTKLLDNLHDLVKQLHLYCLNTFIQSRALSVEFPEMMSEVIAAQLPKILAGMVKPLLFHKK
Outline: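 After 6 hr plating at 37C in 2% stripped-serum medium, PR-UAS-bla HEK293T cells got compounds, then 1 nM R5020. Sixteen hours later, LiveBLAzer substrate was applied for 2 hr at room temperature and fluorescence was recorded.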

[2] = qHTS assay to identify small molecule antagonists of the progesterone receptor (PR) signaling pathway - cell viability counter screen (AID 1346798); further: nearly all actives have a fitted effect of over 50% in size; further: potency means the concentration at half of the fitted maximal effect; on activity change, negative = cytotoxicity: series mostly up to about 92 µM
Outline: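 Viability was determined by ATP-based luminescence (CellTiter-Glo) in PR-UAS-bla HEK293T cells cultured in 2% charcoal-stripped serum and incubated 16 hr with compounds under R5020 stimulation.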

[3] = qHTS assay to identify small molecule agonists of the progesterone receptor (PR) signaling pathway - cell viability counter screen (AID 1346799; calls by dose curve; further: nearly all actives have a fitted effect of over 45% in size; further: potency means the concentration at half of the fitted maximal effect)
Outline: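 Viability was scored by ATP luminescence (CellTiter-Glo, 30 min, room temperature) in the same wells used for the reporter readout, after 16 hr compound exposure of PR-UAS-bla HEK293T cells.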

[4] = qHTS assay to identify small molecule antagonists of the TGF-beta/Smad signaling pathway - cell viability counter screen (AID 1346824); further: nearly all actives have a fitted effect of over 50% in size
Outline: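 Cytotoxicity counter-screen run in the same wells as the beta-lactamase Smad reporter read: CellTiter-Glo luminescence after 30 min at room temperature. HEK 293T SBE-bla cells had 5 hr compound exposure at 37 C with TGF-beta1 (0.25 ng/mL stock).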

[5] = qHTS assay to identify small molecule agonists of the TGF-beta/Smad signaling pathway - cell viability counter screen (AID 1346829); further: top concentration of the series differs between compounds; nearly all actives have a fitted effect of over 45% in size
Outline: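 Cytotoxicity counter screen: CellTiter-Glo luminescence (30 min, room temperature) measured in the SBE-bla HEK 293T reporter wells after 5 hr compound treatment at 37 C and the 2 hr substrate step.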

[6] = Human pregnane X receptor (PXR) small molecule agonists, qHTS cell viability counter screen (AID 1346977); further: nearly all actives have a fitted effect of over 50% in size; further: potency means the concentration at half of the fitted maximal effect
Outline: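 HepG2 cells stably carrying the PXR-Luc reporter are cultured with 5% charcoal-stripped FBS and treated with compounds for 24hr. CellTiter-Fluor is added at 23hr and fluorescence is read after 1hr.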

[7] = Caspase-3/7 induction in HepG2 cells by small molecules, qHTS assay (AID 1346978); further: nearly all actives have a fitted effect of over 15% in size; further: potency means the concentration at half of the fitted maximal effect
Outline: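 Caspase-3/7 induction was measured by Caspase-Glo 3/7 luminescence (30 min, room temperature) after a 17 hr compound exposure of wild-type HepG2 cells seeded at 2,000 per well and pre-incubated 5 hr.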

[8] = qHTS assay to identify small molecule agonists of the TGF-beta/Smad signaling pathway (AID 1346859; active means well fitted activation curve with a large enough effect in the signal ratio in the repeat runs, not every such curve was filed as active; the % refers to the signal ratio; further: series mostly up to about 77 µM)
Outline: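 Dual-wavelength fluorescence (460/530 nm emission) quantified beta-lactamase expression under the Smad binding element in HEK 293T cells following 5 hr compound treatment at 37 C.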

[9] = molecular target: Thyrotropin-releasing hormone receptor (Homo sapiens) (UniProt P34981); assay: qHTS assay to identify small molecule antagonists of the thyrotropin-releasing hormone receptor (TRHR) signaling pathway (AID 1346877; active means well fitted inhibition curve with a large enough effect in the repeat runs, not every such curve was filed as active; further: series mostly up to about 51 µM)
Chain of Thyrotropin-releasing hormone receptor (Homo sapiens) (P34981 whole entry, looked up): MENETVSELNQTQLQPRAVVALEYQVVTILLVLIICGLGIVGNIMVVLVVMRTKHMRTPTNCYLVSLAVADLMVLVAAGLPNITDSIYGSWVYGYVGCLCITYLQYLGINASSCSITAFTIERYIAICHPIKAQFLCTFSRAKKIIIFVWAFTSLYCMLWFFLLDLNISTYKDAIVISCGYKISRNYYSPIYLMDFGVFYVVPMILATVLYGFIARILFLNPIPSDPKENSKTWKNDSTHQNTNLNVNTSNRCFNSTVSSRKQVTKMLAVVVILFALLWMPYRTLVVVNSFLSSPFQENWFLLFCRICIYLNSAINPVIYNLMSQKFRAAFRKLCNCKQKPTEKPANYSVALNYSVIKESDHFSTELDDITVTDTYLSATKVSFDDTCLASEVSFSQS
Outline: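 HEK293/TRHR cells, 18 h, 37 °C; Ca2+ dye 2 h; cpd 5 min RT; TRH 1 nM final; fluorescence read 3 min, 1 s intervals; 15 concs, triplicate.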

[10] = molecular target: Thyrotropin-releasing hormone receptor (Homo sapiens) (UniProt P34981); assay: qHTS assay to identify small molecule agonists of the thyrotropin-releasing hormone receptor (TRHR) signaling pathway (AID 1346891; calls by dose curve; further: potency means the concentration at half of the fitted maximal effect;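 on activation: HEK293 cells expressing TRHR with calcium dye readout; series mostly up to about 58 µM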)
Outline: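 Kinetic fluorescence (3 min, 1 s intervals) reported intracellular calcium after compound transfer onto TRHR-Hek293 cells pre-loaded with dye for 2 h at 37 °C.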

For `NC12CC3CC(CC(C3)C1)C2`, the Potency [1] was “inactive”, the Potency [2] was “inactive” and the Potency [3] was “inactive”. For the same compound, the Potency [4] was “inactive”, the Potency [5] was “inactive” and the Potency [6] was “inactive”. For the same compound, the Potency [7] was “inactive”.

With `[Cl][In]([Cl])[Cl]` the Potency [1] was “inactive”, the Potency [4] was “inactive” and the Potency [5] was “inactive”. For the same compound, the outcome [8] was “inactive”, the Potency [9] was “inactive” and the Potency [6] was “inactive”.

In the case of `CC(=O)CC(C)=O`, the Potency [1] is reported as “inactive”, the Potency [2] is reported as “inactive” and the Potency [3] is reported as “inactive”. The Potency [4] was “inactive”, the Potency [5] was “inactive” and the Potency [6] was “inactive”. For the same compound, the Potency [7] was “inactive”.

For `CC1COC(=O)O1` (stereo unspecified), the Potency [1] was “inactive”, the Potency [2] was “inactive” and the Potency [3] was “inactive”. For the same compound, the Potency [4] was “inactive”, the Potency [5] was “inactive” and the Potency [9] was “inactive”. The Potency [7] was “inactive”.

With `CC[C@H]1CN2CCc3cc(OC)c(OC)cc3[C@@H]2C[C@@H]1C[C@H]1NCCc2cc(OC)c(OC)cc21` the Potency [1] was 0.772 µM (active), the Potency [2] was “inactive” and the Potency [3] was “inactive”. The Potency [4] was “inactive”, the Potency [5] was “inactive” and the Potency [6] was 24.4 nM (active) and 10.6 nM (active). For the same compound, the Potency [7] was “inactive”.

In the case of `Oc1c(Cl)cc(Cl)cc1Sc1cc(Cl)cc(Cl)c1O`, the Potency [1] is reported as 21.7 µM (active) and 49.3 µM (active), the Potency [4] is reported as “inactive” and the Potency [5] is reported as “inactive”. The outcome [8] was “inactive” and the Potency [10] was 39.6 µM (active) and inactive.

In the case of `CO[Si](OC)(OC)c1ccccc1`, the Potency [1] is reported as “inactive”, the Potency [2] is reported as “inactive” and the Potency [3] is reported as “inactive”. For the same compound, the Potency [4] was “inactive”, the Potency [5] was “inactive” and the Potency [6] was “inactive”. The Potency [7] was “inactive”.

In the case of `O=C(O[C@@H]1Cc2c(O)cc(O)cc2O[C@@H]1c1cc(O)c(O)c(O)c1)c1cc(O)c(O)c(O)c1`, the Potency [1] is reported as “inactive”, the Potency [2] is reported as “inactive” and the Potency [3] is reported as “inactive”. The Potency [4] was “inactive”, the Potency [5] was “inactive” and the Potency [10] was “inactive”. The Potency [7] was “inactive”.

For `O=S(=O)(O)c1ccc2nc(-c3ccccc3)[nH]c2c1`, the Potency [1] was “inactive”, the Potency [3] was 32.7 µM (active) and 8.41 µM (active) and the outcome [8] was “inactive”. For the same compound, the Potency [9] was “inactive” and the Potency [10] was “inactive”.

For `CC(C(O)c1ccc(O)cc1)N1CCC(Cc2ccccc2)CC1` (stereo unspecified), the Potency [1] was “inactive”, the Potency [2] was “inactive” and the Potency [4] was “inactive”. The Potency [5] was “inactive”, the outcome [8] was “inactive” and the Potency [10] was “inactive”. For the same compound, the Potency [7] was “inactive”.

In the case of `CC(=O)OCCOCCOCCOC(C)=O`, the Potency [1] is reported as “inactive”, the Potency [2] is reported as “inactive” and the Potency [3] is reported as “inactive”. For the same compound, the Potency [4] was “inactive”, the Potency [5] was “inactive” and the Potency [10] was “inactive”. For the same compound, the Potency [7] was “inactive”.

With `COC(=O)[C@H]1[C@H]2C[C@@H]3c4[nH]c5cc(OC)ccc5c4CCN3C[C@H]2C[C@@H](OC(=O)c2cc(OC)c(OC)c(OC)c2)[C@@H]1OC` the Potency [1] was “inactive”, the Potency [2] was “inactive” and the Potency [3] was “inactive”. The Potency [4] was “inactive”, the Potency [5] was “inactive” and the Potency [6] was 39.7 µM (active) and inactive. The Potency [7] was “inactive”.

With `CCCCCC(=O)O[C@]1(C(C)=O)CC[C@H]2[C@@H]3CCC4=CC(=O)CC[C@]4(C)[C@H]3CC[C@@]21C` the Potency [1] was 21.1 µM (active), the Potency [2] was 43 µM (active) and 33.5 µM (active) and the Potency [4] was “inactive”. The Potency [9] was “inactive”, the Potency [6] was 43 µM (active) and the Potency [7] was “inactive”.

In the case of `CC(N)=O`, the Potency [1] is reported as “inactive”, the Potency [2] is reported as “inactive” and the Potency [4] is reported as “inactive”. For the same compound, the Potency [5] was “inactive”, the outcome [8] was “inactive” and the Potency [9] was “inactive”. The Potency [7] was “inactive”.

For `Cc1cc(C2(c3cc(C)c(O)cc3C)OS(=O)(=O)c3ccccc32)c(C)cc1O`, the Potency [1] was 61.1 µM (active), the Potency [3] was “inactive” and the Potency [4] was “inactive”. For the same compound, the Potency [5] was “inactive”, the Potency [6] was 35.5 µM (active) and 13.7 µM (active) and the Potency [7] was “inactive”.

For `Oc1c(Cl)cc(Cl)c(Cl)c1Cc1c(O)c(Cl)cc(Cl)c1Cl`, the Potency [1] was 48.6 µM (active), the Potency [2] was 43.1 µM (active) and the Potency [4] was “inactive”. The outcome [8] was “inactive”, the Potency [10] was 30.8 µM (active) and 34.7 µM (active) and inactive and the Potency [6] was 2.72 µM (active) and 1.72 µM (active) and 6.68 µM (active).

In the case of `CCN(CC)C(=S)SSC(=S)N(CC)CC`, the Potency [1] is reported as 0.237 µM (active), the Potency [3] is reported as “inactive” and the Potency [4] is reported as “inactive”. The Potency [5] was “inactive”, the outcome [8] was “inactive” and the Potency [9] was “inactive”. The Potency [10] was “inactive” and the Potency [7] was 611 nM (active) and 395 nM (active).

For `O=C(O)Cn1cnnn1`, the Potency [1] was “inactive”, the Potency [2] was “inactive” and the Potency [4] was “inactive”. For the same compound, the Potency [5] was “inactive”, the outcome [8] was “inactive” and the Potency [9] was “inactive”. The Potency [10] was “inactive”, the Potency [6] was “inactive” and the Potency [7] was “inactive”.

In the case of `NCCO`, the Potency [1] is reported as “inactive”, the Potency [2] is reported as “inactive” and the Potency [3] is reported as “inactive”. The Potency [4] was “inactive”, the Potency [5] was “inactive” and the Potency [6] was “inactive”. For the same compound, the Potency [7] was “inactive”.

With `CCCN[C@H]1CCc2nc(N)sc2C1` the Potency [1] was “inactive”, the Potency [2] was “inactive” and the Potency [3] was “inactive”. For the same compound, the Potency [4] was “inactive”, the Potency [5] was “inactive” and the Potency [6] was “inactive”. The Potency [7] was “inactive”.

For `Nc1cc(S(=O)(=O)O)cc2cc(S(=O)(=O)O)cc(O)c12`, the Potency [1] was “inactive”, the Potency [2] was “inactive” and the Potency [4] was “inactive”. For the same compound, the Potency [5] was “inactive”, the outcome [8] was “inactive” and the Potency [9] was “inactive”. The Potency [10] was “inactive” and the Potency [7] was “inactive”.

In the case of `CC(=O)O[C@]1(C(C)=O)CC[C@H]2[C@@H]3C[C@H](C)C4=CC(=O)CC[C@]4(C)[C@H]3CC[C@@]21C`, the Potency [1] is reported as “inactive”, the Potency [4] is reported as “inactive” and the Potency [5] is reported as “inactive”. For the same compound, the Potency [6] was “inactive” and the Potency [7] was “inactive”.

For `CCCCCCCCCCCCCCCCCl`, the activity change, negative = inhibition [1] was 4.71% [at 18.9 µM] (inactive), the activity change, negative = cytotoxicity [2] was -2.11% [at 18.9 µM] (inactive) and the viability change, negative = cytotoxic [4] was 1.48% [at 15.8 µM] (inactive). The activity change, negative = cytotoxicity [5] was 1.73% [at 15.8 µM] (inactive), the activity, negative = inhibition [9] was 3.5% [at 10.5 µM] (inactive) and the activation [10] was -0.271% [at 11.8 µM] (inactive). The activity change, negative = cytotoxicity [6] was 0.261% [at 19 µM] (inactive).

With `Cc1c2oc3c(C)ccc(C(=O)N[C@@H]4C(=O)N[C@H](C(C)C)C(=O)N5CCC[C@H]5C(=O)N(C)CC(=O)N(C)[C@@H](C(C)C)C(=O)O[C@@H]4C)c3nc-2c(C(=O)N[C@@H]2C(=O)N[C@H](C(C)C)C(=O)N3CCC[C@H]3C(=O)N(C)CC(=O)N(C)[C@@H](C(C)C)C(=O)O[C@@H]2C)c(N)c1=O` (I: T[dV]P[Sar][NMeV] / II: T[dV]P[Sar][NMeV]; ester I:1-I:C, II:1-II:C; linker I:N-II:N via Actinocin(9to1)) the Potency [1] was 26.6 nM (active) and 33.5 nM (active), the Potency [4] was “inactive” and the Potency [5] was “inactive”. The outcome [8] was “inactive”, the Potency [9] was “inactive” and the Potency [10] was “inactive”. The Potency [6] was 29.8 nM (active) and 47.3 nM (active) and the Potency [7] was 13.3 nM (active) and 18.8 nM (active).

In the case of `CCC(=O)/C=C/C1C(C)=CCCC1(C)C` (stereo unspecified), the Potency [1] is reported as “inactive”, the Potency [2] is reported as “inactive” and the Potency [3] is reported as “inactive”. For the same compound, the Potency [4] was “inactive”, the Potency [5] was “inactive” and the Potency [10] was “inactive”. The Potency [6] was “inactive” and the Potency [7] was “inactive”.
